These results are taken from publication PMC11062922 (Nature Chemical Biology, 2023).

One assay deals with ADCK3. Also noted: species or system human, MV4-11 + K-562 + COLO205 + SK-N-BE2 + OVCAR-8. To be noted: read-out: apparent Kd, n = 1.
The subject of the next assay is AKT3. Also noted: species or system human, MV4-11 + K-562 + COLO205 + SK-N-BE2 + OVCAR-8. The settings on record: read-out: apparent Kd, compound concentrations: 100 nM and 1000 nM (sheet 'Samples'), n = 1.
The subject of the next assay is MAP2K5. Also on record: species or system human, MV4-11 + K-562 + COLO205 + SK-N-BE2 + OVCAR-8. The settings on record: read-out: apparent Kd; compound concentrations: 100 nM and 1000 nM (sheet 'Samples'), CATDS: 0.16534591084459199; n = 1.
A further assay has as its system NQO1. Also on record: species or system human, MV4-11 + K-562 + COLO205 + SK-N-BE2 + OVCAR-8. The settings on record: read-out: apparent Kd, compound concentrations: 100 nM and 1000 nM (sheet 'Samples'), n = 1.
The next assay concerns TNK1. Also on record: species or system human, MV4-11 + K-562 + COLO205 + SK-N-BE2 + OVCAR-8. The settings on record: read-out: apparent Kd; compound concentrations: 100 nM and 1000 nM (sheet 'Samples'), CATDS: 0.23807616191270001; n = 1.
The next assay concerns AKT1. Also on record: species or system human, MV4-11 + K-562 + COLO205 + SK-N-BE2 + OVCAR-8. To be noted: read-out: apparent Kd; compound concentrations: 100 nM and 1000 nM (sheet 'Samples'), CATDS: 0.104224113270125; n = 1.
Another assay relates to AKT2. Also noted: species or system human, MV4-11 + K-562 + COLO205 + SK-N-BE2 + OVCAR-8. To be noted: read-out: apparent Kd; compound concentrations: 100 nM and 1000 nM (sheet 'Samples'), CATDS: 0.10421017655023999; n = 1.
The next assay has as its system CSNK1A1. Also noted: species or system human, MV4-11 + K-562 + COLO205 + SK-N-BE2 + OVCAR-8. To be noted: read-out: apparent Kd; compound concentrations: 100 nM and 1000 nM (sheet 'Samples'), CATDS: 0.102191451764392; n = 1.
Another assay has as its system MAP2K1. Also noted: species or system human, MV4-11 + K-562 + COLO205 + SK-N-BE2 + OVCAR-8. The settings on record: read-out: apparent Kd; compound concentrations: 100 nM and 1000 nM (sheet 'Samples'), CATDS: 0.110237039965707; n = 1.
The test system of a further assay is RIOK2. Also noted: species or system human, MV4-11 + K-562 + COLO205 + SK-N-BE2 + OVCAR-8. The settings on record: read-out: apparent Kd; compound concentrations: 100 nM and 1000 nM (sheet 'Samples'), CATDS: 0.117096482211817; n = 1.
The test system of a further assay is ZAK. Also noted: species or system human, MV4-11 + K-562 + COLO205 + SK-N-BE2 + OVCAR-8. The settings on record: read-out: apparent Kd, n = 1.
The next assay deals with BTK. Also on record: species or system human, MV4-11 + K-562 + COLO205 + SK-N-BE2 + OVCAR-8. To be noted: read-out: apparent Kd; compound concentrations: 100 nM and 1000 nM (sheet 'Samples'), CATDS: 0.33731493843611998; n = 1.
In a further assay the test system is JAK2. Also on record: species or system human, MV4-11 + K-562 + COLO205 + SK-N-BE2 + OVCAR-8. The settings on record: read-out: apparent Kd; compound concentrations:100 nM and 1000 nM (sheet 'Samples'); n = 1.
Another assay deals with PIK3C3. Also noted: species or system human, MV4-11 + K-562 + COLO205 + SK-N-BE2 + OVCAR-8. The settings on record: read-out: apparent Kd; compound concentrations:100 nM and 1000 nM (sheet 'Samples'); n = 1.
Another assay has as its system TEC. Also noted: species or system human, MV4-11 + K-562 + COLO205 + SK-N-BE2 + OVCAR-8. To be noted: read-out: apparent Kd; compound concentrations:100 nM and 1000 nM (sheet 'Samples'); n = 1.
In another assay the test system is ATM. Also on record: species or system human, MV4-11 + K-562 + COLO205 + SK-N-BE2 + OVCAR-8. The settings on record: read-out: apparent Kd; compound concentrations: 100 nM and 1000 nM (sheet 'Samples'), CATDS: 0.655973384718888; n = 1.
The test system of another assay is PIK3CB. Also on record: species or system human, MV4-11 + K-562 + COLO205 + SK-N-BE2 + OVCAR-8. The settings on record: read-out: apparent Kd; compound concentrations: 100 nM and 1000 nM (sheet 'Samples'), CATDS: 0.78583542489200198; n = 1.
A further assay has as its system ADCK1. Also noted: species or system human, MV4-11 + K-562 + COLO205 + SK-N-BE2 + OVCAR-8. To be noted: read-out: apparent Kd; compound concentrations: 100 nM and 1000 nM (sheet 'Samples'), CATDS: 0.14562784613858401; n = 1.
For another assay, the system named is LIMK1. Also on record: species or system human, MV4-11 + K-562 + COLO205 + SK-N-BE2 + OVCAR-8. To be noted: read-out: apparent Kd; compound concentrations: 100 nM and 1000 nM (sheet 'Samples'), CATDS: 0.152053831473141; n = 1.
For the next assay, the system named is NEK1. Also on record: species or system human, MV4-11 + K-562 + COLO205 + SK-N-BE2 + OVCAR-8. The settings on record: read-out: apparent Kd; compound concentrations: 100 nM and 1000 nM (sheet 'Samples'), CATDS: 0.19071251042520401; n = 1.
The subject of a further assay is NEK3. Also on record: species or system human, MV4-11 + K-562 + COLO205 + SK-N-BE2 + OVCAR-8. The settings on record: read-out: apparent Kd; compound concentrations: 100 nM and 1000 nM (sheet 'Samples'), CATDS: 0.104444124059675; n = 1.
The next assay deals with PIK3CG. Also on record: species or system human, MV4-11 + K-562 + COLO205 + SK-N-BE2 + OVCAR-8. To be noted: read-out: apparent Kd; compound concentrations: 100 nM and 1000 nM (sheet 'Samples'), CATDS: 0.203728906999049; n = 1.
A further assay deals with Q6ZSR9 (human, UniProt Q6ZSR9). Also noted: species or system MV4-11 + K-562 + COLO205 + SK-N-BE2 + OVCAR-8. To be noted: read-out: apparent Kd; compound concentrations: 100 nM and 1000 nM (sheet 'Samples'), CATDS: 0.122629729389454; n = 1.
Sequence of Q6ZSR9 (Q6ZSR9 whole entry, looked up): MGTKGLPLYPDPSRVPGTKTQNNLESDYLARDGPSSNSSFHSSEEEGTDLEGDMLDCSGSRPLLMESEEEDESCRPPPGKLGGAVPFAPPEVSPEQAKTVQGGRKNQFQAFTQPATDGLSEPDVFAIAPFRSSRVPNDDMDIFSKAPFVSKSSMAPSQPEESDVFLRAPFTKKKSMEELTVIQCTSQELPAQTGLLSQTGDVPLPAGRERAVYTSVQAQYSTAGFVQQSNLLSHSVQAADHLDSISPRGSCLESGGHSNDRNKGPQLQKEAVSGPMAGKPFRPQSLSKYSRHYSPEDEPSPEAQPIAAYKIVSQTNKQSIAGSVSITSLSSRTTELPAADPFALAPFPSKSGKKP
In a further assay the test system is ULK3. Also noted: species or system human, MV4-11 + K-562 + COLO205 + SK-N-BE2 + OVCAR-8. The settings on record: read-out: apparent Kd; compound concentrations: 100 nM and 1000 nM (sheet 'Samples'), CATDS: 0.13028538158994399; n = 1.
Where [1] appears, read: compound concentrations: 100 nM and 1000 nM (sheet 'Samples'), CATDS: 1.
Where [2] appears, read: compound concentrations:100 nM and 1000 nM (sheet 'Samples').

Each structure is given as a SMILES string. Where two headings read alike, the source gives them in different places.

Regarding `COc1cc2nccc(Nc3cccc(Oc4ccccc4)c3)c2cc1OC.Cl` [GW284543A], the potency estimated from few doses in the assay with ADCK3 (compound concentrations: 100 nM and 1000 nM (sheet 'Samples'), CATDS: 0.252282452250228) was 949 nM; in the assay with AKT3 (CATDS: 0.185918724063731), 1710 nM; with MAP2K5, 2260 nM; with NQO1 (CATDS: 0.18486916507509299), 1730 nM; in the assay on TNK1 it was 1050 nM.
On to `COc1cccc(-n2cnc3c(N)ncnc32)c1` [SKF-97416], for which the potency estimated from few doses with ADCK3 (compound concentrations: 100 nM and 1000 nM (sheet 'Samples'), CATDS: 0.45631454504768898) was 155 nM; in the assay with AKT1 it was 2120 nM; in the assay on AKT2, 2120 nM; with CSNK1A1, 2240 nM; in the assay on MAP2K1, 1830 nM; with NQO1 (CATDS: 0.123163223225838), 1400 nM. For the same compound, the potency estimated from few doses in the assay on RIOK2 is 1580 nM; with ZAK (compound concentrations: 100 nM and 1000 nM (sheet 'Samples'), CATDS: 0.14081253885296899) it was 1050 nM.
On to `O=C(Nc1cccc(-c2nn3ncccc3c2-c2ccnc(Nc3cccc(C(F)(F)F)c3)n2)c1)c1c(F)cccc1F` [GSK299495A], for which, in the assay on ADCK3 (setting [1]), the potency estimated from few doses was 233 nM.
On the same count and under the same terms, then `FC(F)(F)c1ccc(/C=C/c2cncnc2Nc2ccc3[nH]c(Cc4ccccc4)nc3c2)cc1` [GW709199X], with 456 nM.
Consider `C=CC(=O)Nc1cc(-n2c(=O)ccc3cnc4ccc(-c5ccc(NS(C)(=O)=O)cc5)cc4c32)ccc1C` [BMX-IN-1], for which the potency estimated from few doses with ADCK3 (setting [2]) was 1160 nM; in the assay on BTK, 186 nM; in the assay with JAK2, 466 nM; in the assay on PIK3C3 it was 1530 nM; in the assay with TEC it was 540 nM; in the assay with ZAK (setting [2]) it was 782 nM.
Consider `COc1ccc(CNC(=O)c2ccc(-c3cc(-c4nnc(C)o4)ccc3C)cc2)cc1` [GW701032X], for which the potency estimated from few doses in the assay with ADCK3 (compound concentrations: 100 nM and 1000 nM (sheet 'Samples'), CATDS: 0.40395097893739401) was 731 nM; with ATM it was 260 nM.
Consider `Cc1c(Cn2ccn3c(=O)nc(N4CCOCC4)cc23)cccc1C(F)(F)F` [GSK2336394A], for which the potency estimated from few doses was 575 nM in the assay with ADCK3 (compound concentrations: 100 nM and 1000 nM (sheet 'Samples'), CATDS: 0.28209603435573799); 1030 nM in the assay on AKT3 (CATDS: 0.239087060290751); 54.2 nM in the assay with PIK3CB.
Consider `COc1cc(Nc2nccc(N3CCC(NS(=O)(=O)c4ccc(NC(C)=O)cc4)CC3)n2)cc(OC)c1OC` [GSK1379825A], for which the potency estimated from few doses in the assay on ADCK1 is 1000 nM; in the assay with LIMK1, 921 nM; in the assay with NEK1, 610 nM; in the assay on NEK3, 2360 nM; in the assay on PIK3CG, 547 nM; with Q6ZSR9, 1490 nM. In the assay on ULK3, the potency estimated from few doses is 1280 nM.
